Measured values from article PMC7862700, “An all-to-all approach to the identification of sequence-specific readers for epigenetic DNA modifications on cytosine”.

Legend:
Experiment in all cases: DAPPL (digital affinity profiling via proximity ligation, sequencing); 10 mM Tris-HCl pH 7.5, 50 mM NaCl, 1 mM DTT, 4% glycerol, room temperature, 30 min; GST-TFs on glutathione beads, 16-mer random dsDNA library, 0.1% formaldehyde crosslink after washing; high values mean tight binding
[1] = target: T1, FLI1 (Homo sapiens, UniProt Q01543 1-452); details: protein: recombinant; tags: N-terminal GST; dsDNA, one strand shown
T1 sequence: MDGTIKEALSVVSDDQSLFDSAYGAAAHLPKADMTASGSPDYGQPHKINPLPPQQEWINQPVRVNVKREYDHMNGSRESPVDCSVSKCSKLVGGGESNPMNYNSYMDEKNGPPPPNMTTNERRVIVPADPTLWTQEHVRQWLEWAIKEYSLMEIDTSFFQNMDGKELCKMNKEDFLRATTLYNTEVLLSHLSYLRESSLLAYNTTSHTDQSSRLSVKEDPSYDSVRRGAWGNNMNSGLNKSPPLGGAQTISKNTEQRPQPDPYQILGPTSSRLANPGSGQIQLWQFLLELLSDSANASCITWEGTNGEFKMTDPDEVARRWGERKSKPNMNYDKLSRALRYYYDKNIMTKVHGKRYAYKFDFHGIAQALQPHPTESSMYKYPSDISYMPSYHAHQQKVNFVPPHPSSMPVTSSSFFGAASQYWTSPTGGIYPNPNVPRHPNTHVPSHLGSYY
Outline: (§1)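 Pools of DNA-barcoded human transcription factors, expressed in yeast as GST fusions on glutathione beads and combined with a tag-only sample, were incubated with 200 nmole of a 16-mer random double-stranded DNA library. Incubation took 30 min at room temperature in Tris/NaCl/DTT/glycerol buffer and was followed by washing, 0.1% formaldehyde crosslinking, proximity ligation (BsaI/T4 ligase, 1 h, 37 °C), PCR amplification and sequencing on an Illumina NextSeq500. Binding signal is the ratio of a hexamer's read frequency for a factor to its frequency for the tag-only sample.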

[2] = target: T2, ELK1 (Homo sapiens, UniProt P19419 1-428); details: protein: recombinant; tags: N-terminal GST; dsDNA, one strand shown
T2 sequence: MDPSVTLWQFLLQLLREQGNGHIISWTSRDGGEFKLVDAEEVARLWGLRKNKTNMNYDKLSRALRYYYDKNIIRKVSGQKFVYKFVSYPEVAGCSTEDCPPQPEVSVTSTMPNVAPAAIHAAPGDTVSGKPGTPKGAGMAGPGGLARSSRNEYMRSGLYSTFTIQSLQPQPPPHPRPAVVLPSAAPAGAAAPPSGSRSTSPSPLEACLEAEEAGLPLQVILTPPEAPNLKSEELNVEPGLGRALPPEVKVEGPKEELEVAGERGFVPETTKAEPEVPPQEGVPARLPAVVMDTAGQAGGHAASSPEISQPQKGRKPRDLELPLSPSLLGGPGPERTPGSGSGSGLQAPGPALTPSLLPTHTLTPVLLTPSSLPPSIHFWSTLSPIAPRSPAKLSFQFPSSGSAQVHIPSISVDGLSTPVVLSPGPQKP
Outline: as §1

[3] = target: T3, GABPA (Homo sapiens, UniProt Q06546 1-454); details: protein: recombinant; tags: N-terminal GST; dsDNA, one strand shown
T3 sequence: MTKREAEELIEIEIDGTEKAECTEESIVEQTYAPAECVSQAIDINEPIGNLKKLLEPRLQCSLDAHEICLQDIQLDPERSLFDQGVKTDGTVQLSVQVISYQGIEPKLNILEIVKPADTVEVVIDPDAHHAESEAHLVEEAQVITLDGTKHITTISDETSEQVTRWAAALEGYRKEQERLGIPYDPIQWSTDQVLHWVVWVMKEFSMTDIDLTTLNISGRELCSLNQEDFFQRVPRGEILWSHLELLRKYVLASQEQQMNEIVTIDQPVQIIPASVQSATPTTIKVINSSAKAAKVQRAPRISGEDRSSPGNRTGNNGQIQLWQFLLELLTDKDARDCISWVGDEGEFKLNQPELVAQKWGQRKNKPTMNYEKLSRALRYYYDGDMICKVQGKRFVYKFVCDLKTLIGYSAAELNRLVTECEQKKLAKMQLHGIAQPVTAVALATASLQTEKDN
Outline: as §1

[4] = target: T4, ERG (Homo sapiens, UniProt P11308 1-479); details: protein: recombinant; tags: N-terminal GST; dsDNA, one strand shown
T4 sequence: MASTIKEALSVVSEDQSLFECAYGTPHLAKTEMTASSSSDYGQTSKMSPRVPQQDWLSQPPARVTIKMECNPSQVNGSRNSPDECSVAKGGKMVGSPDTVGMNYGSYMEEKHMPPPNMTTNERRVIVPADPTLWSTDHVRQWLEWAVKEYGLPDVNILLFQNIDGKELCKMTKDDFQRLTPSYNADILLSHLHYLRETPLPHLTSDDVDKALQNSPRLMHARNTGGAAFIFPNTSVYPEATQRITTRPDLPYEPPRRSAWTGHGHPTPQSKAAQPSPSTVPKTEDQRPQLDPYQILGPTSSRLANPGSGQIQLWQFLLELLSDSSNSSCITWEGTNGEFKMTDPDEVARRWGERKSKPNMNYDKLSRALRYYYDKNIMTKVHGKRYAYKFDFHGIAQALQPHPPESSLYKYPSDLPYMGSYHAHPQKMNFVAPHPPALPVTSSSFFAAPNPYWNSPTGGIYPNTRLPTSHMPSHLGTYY
Outline: as §1

[5] = target: ELF1 (Homo sapiens, UniProt P32519 1-619); details: protein: recombinant; tags: N-terminal GST; dsDNA, one strand shown
ELF1, sequence (P32519 whole entry): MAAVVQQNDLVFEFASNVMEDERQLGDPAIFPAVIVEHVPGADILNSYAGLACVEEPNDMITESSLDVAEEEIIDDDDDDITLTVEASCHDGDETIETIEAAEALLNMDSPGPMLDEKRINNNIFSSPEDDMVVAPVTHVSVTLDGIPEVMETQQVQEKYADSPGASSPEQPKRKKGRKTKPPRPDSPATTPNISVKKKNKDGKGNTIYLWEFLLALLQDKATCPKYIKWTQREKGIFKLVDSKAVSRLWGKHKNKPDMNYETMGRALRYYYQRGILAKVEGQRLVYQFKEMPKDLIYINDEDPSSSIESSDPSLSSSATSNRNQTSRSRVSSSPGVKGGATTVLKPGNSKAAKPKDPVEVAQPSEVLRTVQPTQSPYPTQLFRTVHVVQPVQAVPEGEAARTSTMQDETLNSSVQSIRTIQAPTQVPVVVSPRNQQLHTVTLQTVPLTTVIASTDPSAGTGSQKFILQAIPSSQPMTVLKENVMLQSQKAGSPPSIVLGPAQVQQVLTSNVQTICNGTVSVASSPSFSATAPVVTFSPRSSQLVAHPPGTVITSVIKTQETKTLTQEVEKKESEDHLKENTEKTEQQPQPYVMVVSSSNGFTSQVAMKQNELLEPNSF
Outline: as §1

[6] = target: T5, EHF (Homo sapiens, UniProt Q9NZC4 1-300); details: protein: recombinant; tags: N-terminal GST; dsDNA, one strand shown
T5 sequence: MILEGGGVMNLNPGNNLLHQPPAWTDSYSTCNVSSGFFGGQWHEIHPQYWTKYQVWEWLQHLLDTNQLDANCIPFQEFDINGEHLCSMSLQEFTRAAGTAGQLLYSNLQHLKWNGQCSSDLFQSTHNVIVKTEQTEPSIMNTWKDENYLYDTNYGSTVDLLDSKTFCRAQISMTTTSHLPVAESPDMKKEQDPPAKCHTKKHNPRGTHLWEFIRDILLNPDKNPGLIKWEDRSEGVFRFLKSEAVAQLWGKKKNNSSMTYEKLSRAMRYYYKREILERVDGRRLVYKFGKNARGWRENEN
Outline: as §1

[7] = target: SPI1 (Homo sapiens, UniProt P17947 1-270); details: protein: recombinant; tags: N-terminal GST; dsDNA, one strand shown
Outline: as §1

[8] = target: SPIB (Homo sapiens, UniProt Q01892 1-262); details: protein: recombinant; tags: N-terminal GST; dsDNA, one strand shown
SPIB, sequence (Q01892 whole entry): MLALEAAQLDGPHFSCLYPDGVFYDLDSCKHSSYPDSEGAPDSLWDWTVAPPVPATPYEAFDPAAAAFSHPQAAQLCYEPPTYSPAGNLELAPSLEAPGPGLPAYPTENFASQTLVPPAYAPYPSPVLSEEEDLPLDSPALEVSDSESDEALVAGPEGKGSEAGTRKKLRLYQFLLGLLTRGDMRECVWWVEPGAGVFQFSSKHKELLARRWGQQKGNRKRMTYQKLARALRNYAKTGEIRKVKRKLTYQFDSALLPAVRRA
Outline: as §1

[9] = target: T6, ELK3 (Homo sapiens, UniProt P41970 1-407); details: protein: recombinant; tags: N-terminal GST; dsDNA, one strand shown
T6 sequence: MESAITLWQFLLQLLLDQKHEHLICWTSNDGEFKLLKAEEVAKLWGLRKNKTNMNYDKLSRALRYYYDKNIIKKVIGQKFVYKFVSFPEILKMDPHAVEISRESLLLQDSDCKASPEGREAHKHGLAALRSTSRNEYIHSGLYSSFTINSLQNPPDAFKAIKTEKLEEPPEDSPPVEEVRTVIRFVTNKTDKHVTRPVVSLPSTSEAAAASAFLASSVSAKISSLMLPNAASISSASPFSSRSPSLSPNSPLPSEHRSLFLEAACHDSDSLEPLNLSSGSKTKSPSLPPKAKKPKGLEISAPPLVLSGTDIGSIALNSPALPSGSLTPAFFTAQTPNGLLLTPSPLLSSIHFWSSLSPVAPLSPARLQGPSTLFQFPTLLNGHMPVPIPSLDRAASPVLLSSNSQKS
Outline: as §1

[10] = target: T7, FEV (Homo sapiens, UniProt Q99581 1-238); details: protein: recombinant; tags: N-terminal GST; dsDNA, one strand shown
T7 sequence: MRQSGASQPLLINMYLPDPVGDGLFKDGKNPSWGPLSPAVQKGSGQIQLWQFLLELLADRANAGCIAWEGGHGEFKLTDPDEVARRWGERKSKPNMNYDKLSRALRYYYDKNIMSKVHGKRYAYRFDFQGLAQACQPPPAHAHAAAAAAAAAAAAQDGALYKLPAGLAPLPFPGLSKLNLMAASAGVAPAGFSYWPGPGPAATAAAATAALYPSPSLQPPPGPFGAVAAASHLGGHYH
Outline: as §1

[11] = target: ETV5 (Homo sapiens, UniProt P41161 1-510); details: protein: recombinant; tags: N-terminal GST; dsDNA, one strand shown
ETV5, sequence (P41161 whole entry): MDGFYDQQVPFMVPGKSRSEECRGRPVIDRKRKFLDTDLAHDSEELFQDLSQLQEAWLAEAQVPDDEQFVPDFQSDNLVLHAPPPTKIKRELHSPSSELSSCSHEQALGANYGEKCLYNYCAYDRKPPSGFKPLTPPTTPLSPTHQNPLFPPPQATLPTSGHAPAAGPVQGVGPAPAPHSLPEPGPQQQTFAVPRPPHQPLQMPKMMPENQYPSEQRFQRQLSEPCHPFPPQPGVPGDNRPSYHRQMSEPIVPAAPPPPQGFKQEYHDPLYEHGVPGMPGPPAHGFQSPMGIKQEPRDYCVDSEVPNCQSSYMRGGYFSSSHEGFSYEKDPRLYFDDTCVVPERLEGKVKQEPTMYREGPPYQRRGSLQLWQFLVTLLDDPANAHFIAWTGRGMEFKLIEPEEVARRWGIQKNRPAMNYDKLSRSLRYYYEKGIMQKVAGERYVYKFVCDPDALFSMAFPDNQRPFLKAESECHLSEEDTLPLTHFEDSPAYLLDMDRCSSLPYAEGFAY
Outline: as §1

[12] = target: HSF1 (Homo sapiens, UniProt Q00613 1-529); details: protein: recombinant; tags: N-terminal GST; chain copies: 3; dsDNA, one strand shown
HSF1, sequence (Q00613 whole entry): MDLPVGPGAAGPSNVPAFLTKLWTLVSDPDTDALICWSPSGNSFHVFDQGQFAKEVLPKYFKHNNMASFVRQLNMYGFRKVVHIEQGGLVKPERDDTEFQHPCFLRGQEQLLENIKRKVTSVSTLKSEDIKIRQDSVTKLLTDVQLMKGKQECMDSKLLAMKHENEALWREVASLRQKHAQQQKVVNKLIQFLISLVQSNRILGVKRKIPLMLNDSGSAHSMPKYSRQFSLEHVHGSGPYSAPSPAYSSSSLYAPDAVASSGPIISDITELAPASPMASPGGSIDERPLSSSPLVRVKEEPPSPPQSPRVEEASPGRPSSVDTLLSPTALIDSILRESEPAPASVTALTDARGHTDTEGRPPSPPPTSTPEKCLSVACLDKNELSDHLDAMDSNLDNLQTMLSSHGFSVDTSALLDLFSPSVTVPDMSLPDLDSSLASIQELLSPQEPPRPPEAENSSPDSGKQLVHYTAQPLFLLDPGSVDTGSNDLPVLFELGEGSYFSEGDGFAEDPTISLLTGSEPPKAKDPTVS
Outline: as §1

[13] = target: T8, SPIC (Homo sapiens, UniProt Q8N5J4 1-248); details: protein: recombinant; tags: N-terminal GST; dsDNA, one strand shown
T8 sequence: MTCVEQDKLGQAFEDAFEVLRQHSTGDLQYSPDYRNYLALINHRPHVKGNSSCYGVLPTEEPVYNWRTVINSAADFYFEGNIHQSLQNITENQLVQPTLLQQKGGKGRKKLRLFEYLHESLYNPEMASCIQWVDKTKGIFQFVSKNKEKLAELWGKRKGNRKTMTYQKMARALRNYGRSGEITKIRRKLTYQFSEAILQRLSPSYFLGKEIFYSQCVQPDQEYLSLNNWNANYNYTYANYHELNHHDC
Outline: as §1

[14] = target: ELF4 (Homo sapiens, UniProt Q99607 1-663); details: protein: recombinant; tags: N-terminal GST; dsDNA, one strand shown
ELF4, sequence (Q99607 whole entry): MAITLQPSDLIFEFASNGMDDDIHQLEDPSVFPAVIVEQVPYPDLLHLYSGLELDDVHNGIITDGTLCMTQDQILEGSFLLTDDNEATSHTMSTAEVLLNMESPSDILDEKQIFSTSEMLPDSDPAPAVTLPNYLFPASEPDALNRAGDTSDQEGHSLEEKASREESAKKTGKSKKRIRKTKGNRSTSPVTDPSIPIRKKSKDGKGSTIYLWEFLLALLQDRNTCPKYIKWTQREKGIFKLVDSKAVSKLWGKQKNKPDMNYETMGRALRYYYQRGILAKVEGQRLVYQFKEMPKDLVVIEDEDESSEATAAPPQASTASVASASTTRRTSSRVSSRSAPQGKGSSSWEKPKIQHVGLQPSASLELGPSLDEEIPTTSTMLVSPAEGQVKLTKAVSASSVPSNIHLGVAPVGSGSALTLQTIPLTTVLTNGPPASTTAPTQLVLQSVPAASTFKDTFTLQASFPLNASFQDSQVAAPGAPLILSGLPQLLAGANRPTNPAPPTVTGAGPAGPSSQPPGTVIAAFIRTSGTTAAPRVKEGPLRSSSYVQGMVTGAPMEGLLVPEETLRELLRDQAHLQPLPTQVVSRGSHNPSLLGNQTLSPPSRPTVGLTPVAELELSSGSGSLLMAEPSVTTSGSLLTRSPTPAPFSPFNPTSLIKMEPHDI
Outline: as §1

[15] = target: T9, ELK4 (Homo sapiens, UniProt P28324-2 1-405); details: protein: recombinant; tags: N-terminal GST; dsDNA, one strand shown
T9 sequence: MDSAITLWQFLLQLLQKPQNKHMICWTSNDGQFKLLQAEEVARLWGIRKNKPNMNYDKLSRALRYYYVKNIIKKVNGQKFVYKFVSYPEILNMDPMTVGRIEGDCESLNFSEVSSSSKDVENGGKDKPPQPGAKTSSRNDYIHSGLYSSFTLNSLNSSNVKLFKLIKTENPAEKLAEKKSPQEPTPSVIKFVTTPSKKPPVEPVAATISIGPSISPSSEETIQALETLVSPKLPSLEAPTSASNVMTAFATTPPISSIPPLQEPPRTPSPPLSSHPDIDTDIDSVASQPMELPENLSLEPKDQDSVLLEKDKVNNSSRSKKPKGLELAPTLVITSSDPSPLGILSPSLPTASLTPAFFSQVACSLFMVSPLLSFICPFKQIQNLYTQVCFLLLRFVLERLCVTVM
Outline: as §1

[16] = target: T10, ETV2 (Homo sapiens, UniProt O00321 1-342); details: protein: recombinant; tags: N-terminal GST; dsDNA, one strand shown
T10 sequence: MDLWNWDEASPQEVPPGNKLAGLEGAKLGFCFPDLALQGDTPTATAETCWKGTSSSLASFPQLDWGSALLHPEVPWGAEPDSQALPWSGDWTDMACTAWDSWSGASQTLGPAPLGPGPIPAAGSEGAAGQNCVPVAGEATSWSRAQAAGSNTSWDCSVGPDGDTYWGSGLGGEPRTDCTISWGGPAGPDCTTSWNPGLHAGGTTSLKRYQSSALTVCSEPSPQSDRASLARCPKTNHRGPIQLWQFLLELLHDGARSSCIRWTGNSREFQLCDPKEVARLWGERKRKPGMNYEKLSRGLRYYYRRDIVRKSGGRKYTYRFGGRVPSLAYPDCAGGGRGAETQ
Outline: as §1

[17] = target: T11, ELF3 (Homo sapiens, UniProt P78545 1-371); details: protein: recombinant; tags: N-terminal GST; dsDNA, one strand shown
T11 sequence: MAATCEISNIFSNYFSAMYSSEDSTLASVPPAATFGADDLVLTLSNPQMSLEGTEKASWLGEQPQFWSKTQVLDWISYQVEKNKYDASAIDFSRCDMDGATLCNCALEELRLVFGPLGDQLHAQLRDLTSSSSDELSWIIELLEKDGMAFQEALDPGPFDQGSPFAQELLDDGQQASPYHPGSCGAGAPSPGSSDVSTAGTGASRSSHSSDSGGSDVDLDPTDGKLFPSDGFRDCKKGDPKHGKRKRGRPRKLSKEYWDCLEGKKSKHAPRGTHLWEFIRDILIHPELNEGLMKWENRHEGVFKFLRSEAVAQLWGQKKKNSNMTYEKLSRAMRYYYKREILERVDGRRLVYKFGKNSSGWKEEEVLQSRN
Outline: as §1

[18] = target: CRX (Homo sapiens, UniProt O43186 1-299); details: protein: recombinant; tags: N-terminal GST; dsDNA, one strand shown
CRX, sequence (O43186 whole entry): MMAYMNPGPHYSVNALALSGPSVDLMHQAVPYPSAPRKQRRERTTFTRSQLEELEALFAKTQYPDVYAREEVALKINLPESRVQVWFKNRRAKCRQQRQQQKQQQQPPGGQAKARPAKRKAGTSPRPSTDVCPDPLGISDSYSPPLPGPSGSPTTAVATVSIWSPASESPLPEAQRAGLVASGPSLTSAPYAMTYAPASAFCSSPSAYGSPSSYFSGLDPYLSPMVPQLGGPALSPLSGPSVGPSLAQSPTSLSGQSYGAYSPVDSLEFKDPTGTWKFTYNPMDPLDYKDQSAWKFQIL
Outline: as §1

[19] = target: ETV1 (Homo sapiens, UniProt P50549 1-477); details: protein: recombinant; tags: N-terminal GST; dsDNA, one strand shown
ETV1, sequence (P50549 whole entry): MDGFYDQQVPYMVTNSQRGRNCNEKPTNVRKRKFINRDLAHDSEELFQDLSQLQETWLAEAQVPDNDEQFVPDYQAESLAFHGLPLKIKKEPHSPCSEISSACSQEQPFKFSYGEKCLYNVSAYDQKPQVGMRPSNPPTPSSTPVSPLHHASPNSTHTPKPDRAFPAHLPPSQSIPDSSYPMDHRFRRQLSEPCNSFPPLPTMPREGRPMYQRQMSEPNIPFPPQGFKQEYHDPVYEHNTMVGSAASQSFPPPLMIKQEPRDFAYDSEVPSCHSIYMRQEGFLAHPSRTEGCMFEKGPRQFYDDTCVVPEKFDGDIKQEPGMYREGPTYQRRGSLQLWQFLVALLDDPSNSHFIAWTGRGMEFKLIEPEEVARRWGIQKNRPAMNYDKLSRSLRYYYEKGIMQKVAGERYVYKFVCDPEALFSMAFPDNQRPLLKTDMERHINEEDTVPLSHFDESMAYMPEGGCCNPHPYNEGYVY
Outline: as §1

## CGACTT
[1]
  binding signal: 1.84 fold enrichment (6-mer frequency, TF over GST control)
[2]
  binding signal: 1.85 fold enrichment (6-mer frequency, TF over GST control)
[3]
  binding signal: 1.58 fold enrichment (6-mer frequency, TF over GST control)
[4]
  binding signal: 1.84 fold enrichment (6-mer frequency, TF over GST control)
[5]
  binding signal: 1.69 fold enrichment (6-mer frequency, TF over GST control)
[6]
  binding signal: 1.8 fold enrichment (6-mer frequency, TF over GST control)
[7]
  binding signal: 1.9 fold enrichment (6-mer frequency, TF over GST control)
[8]
  binding signal: 1.79 fold enrichment (6-mer frequency, TF over GST control)
[9]
  binding signal: 1.94 fold enrichment (6-mer frequency, TF over GST control)
[10]
  binding signal: 2 fold enrichment (6-mer frequency, TF over GST control)
[11]
  binding signal: 1.65 fold enrichment (6-mer frequency, TF over GST control)
[12]
  binding signal: 1.57 fold enrichment (6-mer frequency, TF over GST control)
[13]
  binding signal: 1.65 fold enrichment (6-mer frequency, TF over GST control)
[14]
  binding signal: 1.69 fold enrichment (6-mer frequency, TF over GST control)
[15]
  binding signal: 1.97 fold enrichment (6-mer frequency, TF over GST control)
[16]
  binding signal: 1.72 fold enrichment (6-mer frequency, TF over GST control)
[17]
  binding signal: 1.7 fold enrichment (6-mer frequency, TF over GST control)
[18]
  binding signal: 1.74 fold enrichment (6-mer frequency, TF over GST control)
[19]
  binding signal: 1.72 fold enrichment (6-mer frequency, TF over GST control)
